Four compounds from PubChem BioAssay (EPA / NIEHS) can be followed below.

The target of experiment [1] is human RAR-related Orphan Receptor gamma (RORg), RORC (gene 6097) (UniProt P51449). Nature of the experiment: ATG_RORg_TRANS: Attagene TRANS-FACTORIAL HepG2 Assay for human RAR-related Orphan Receptor gamma (RORg) (AID 2283011; active means hit-call score of the fitted dose curve at least 0.9, where 1 is the maximum). An outline of the steps: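 Chimeric RORg-Gal4 transactivation in transfected HepG2; 24 h exposure; RT-PCR/capillary electrophoresis readout of reporter mRNA, DMSO baseline.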

Read-out in experiment [2]: E-selectin (Homo sapiens) (UniProt P16581)
Nature of the experiment: BSK_3C_Eselectin: BioMAP Diversity Plus: 3C Assay for Eselectin Biomarker Activity (AID 2283015).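 Further: cell surface E-selectin protein quantified by ELISA 24 h after dosing.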 The conditions noted are these: primary human endothelial cells (HUVEC); actives raise or lower the signal. An outline of the steps: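 Endpoint derived by bidirectional fitting against DMSO vehicle; signal is ELISA-detected E-selectin from primary HUVEC at 24 h post-dosing, with parallel SRB staining (0.1% SRB, 560 nm) flagging cytotoxicity.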

Read-out in experiment [3]: Interleukin-1 alpha (IL1a), IL1A (gene 3552)
The experiment can be described thus: BSK_BE3C_IL1a: BioMAP Diversity Plus: BE3C Assay for Interleukin-1 alpha (IL1a) Biomarker Activity (AID 2283016). The conditions noted are these: primary human bronchial epithelial cells; actives raise or lower the signal. An outline of the steps:
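BE3C primary human bronchial epithelium; cpd 24 h; IL-1a by ELISA; bidirectional fit vs DMSO; parallel SRB (0.1% SRB, 10% TCA fix, 560 nm) for cytotoxicity.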

Read-out in experiment [4]: Monocyte Chemoattractant Protein-1 (MCP1), CCL2 (gene 6347)
Nature of the experiment: BSK_3C_MCP1: BioMAP Diversity Plus: 3C Assay for Monocyte Chemoattractant Protein-1 (MCP1) Biomarker Activity (AID 2283017). The following applies: primary human endothelial cells (HUVEC); actives raise or lower the signal. An outline of the steps: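 Using human vascular primary endothelium, researchers measured MCP-1 by ELISA 24 h after treatment, with DMSO serving as negative control for bidirectional fitting.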

Read-out in experiment [5]: Monocyte Chemoattractant Protein-1 (MCP1), CCL2 (gene 6347)
The experiment can be described thus: BSK_4H_MCP1: BioMAP Diversity Plus: 4H Assay for Monocyte Chemoattractant Protein-1 (MCP1) Biomarker Activity (AID 2283018). The following applies: primary human endothelial cells (HUVEC); actives raise or lower the signal. An outline of the steps: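 ELISA read-out of MCP-1 from human vascular endothelial primary cells taken at 24 hours after compound exposure. Activity was fitted in both directions relative to DMSO, which served as negative control.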

Read-out in experiment [6]: Human Leukocyte Antigen - DR isotype (HLADR), HLA-DRA (gene 3122)
The experiment can be described thus: BSK_3C_HLADR: BioMAP Diversity Plus: 3C Assay for Human Leukocyte Antigen - DR isotype (HLADR) Biomarker Activity (AID 2283019).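 On outcome: ELISA of cell-surface HLA-DR on HUVEC 24 h after dosing.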 The following applies: primary human endothelial cells (HUVEC); actives raise or lower the signal. An outline of the steps: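 Compound added to primary HUVEC cultures, 24 h incubation, then HLA-DR determined by ELISA; endpoint derived by bidirectional fitting relative to DMSO negative control.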

Read-out in experiment [7]: Interleukin-8 (IL8), CXCL8 (gene 3576)
Nature of the experiment: BSK_3C_IL8: BioMAP Diversity Plus: 3C Assay for Interleukin-8 (IL8) Biomarker Activity (AID 2283020). The conditions noted are these: primary human endothelial cells (HUVEC); actives raise or lower the signal. An outline of the steps:
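ELISA read-out of IL-8 from human umbilical vein endothelium, measured 24 h after chemical dosing. Activity is expressed relative to DMSO negative control, with both increases and decreases fitted.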

Read-out in experiment [8]: Monokine induced gamma interferon (MIG), CXCL9 (gene 4283)
The experiment can be described thus: BSK_3C_MIG: BioMAP Diversity Plus: 3C Assay for Monokine induced gamma interferon (MIG) Biomarker Activity (AID 2283021).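 On AC50: MIG protein level measured by immunoassay in the treated endothelial cultures.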 The conditions noted are these: primary human endothelial cells (HUVEC); actives raise or lower the signal. An outline of the steps:
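Read-out is ELISA detection of MIG on human umbilical vein endothelial cells, taken 24 h after dosing. Gain or loss of signal was scored relative to DMSO controls using bidirectional curve fitting.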

Experiment [9] has as its target human Vitamin D Receptor (VDR), VDR (gene 7421) (UniProt P11473). Nature of the experiment: ATG_VDR_TRANS: Attagene TRANS-FACTORIAL HepG2 Assay for human Vitamin D Receptor (VDR) (AID 2283022; active means hit-call score of the fitted dose curve at least 0.9, where 1 is the maximum). An outline of the steps:
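Multiplexed TRANS reporter in HepG2; 24 h treatment; reporter mRNA by RT-PCR plus capillary electrophoresis; upregulation scored relative to DMSO.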

Experiment [10] can be described thus: BSK_3C_SRB: Viability Assessment in the BioMAP Diversity Plus: 3C Assay (AID 2283023).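 Further: fitted both ways against DMSO so a hit may be signal rise or drop.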 The following applies: primary human endothelial cells (HUVEC). An outline of the steps:
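Overt cytotoxicity is gauged in parallel confluent HUVEC cultures by SRB total-protein staining at the time of biomarker measurement, 24 h after dosing. Gain or loss of signal is fitted versus DMSO.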

Read-out in experiment [11]: Matrix Metallopeptidase 1 (MMP1), MMP1 (gene 4312)
Nature of the experiment: BSK_BE3C_MMP1: BioMAP Diversity Plus: BE3C Assay for Matrix Metallopeptidase 1 (MMP1) Biomarker Activity (AID 2283024). The following applies: primary human bronchial epithelial cells; actives raise or lower the signal. An outline of the steps: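 Human bronchial epithelial cells (BE3C system) exposed to compound for 24 h; MMP1 then quantified by ELISA. Activity was fitted in both directions relative to DMSO.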

Experiment [12] can be described thus: BSK_3C_Vis: BioMAP Diversity Plus: 3C Assay for Morphology Visualization (AID 2283025).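 Further: fitted both ways so gain or loss versus DMSO counts.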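 On AC50: light microscopy image of cell morphology used as background control.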 The following applies: primary human endothelial cells (HUVEC). An outline of the steps:
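Chemicals were added to primary human umbilical vein endothelium, cells were incubated 24 h, and morphology was then visualized by light microscopy. Gain or loss of signal was fitted bidirectionally relative to DMSO.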

Read-out in experiment [13]: Pselectin, SELP (gene 6403)
The experiment can be described thus: BSK_4H_Pselectin: BioMAP Diversity Plus: 4H Assay for Pselectin Biomarker Activity (AID 2283026). The conditions noted are these: primary human endothelial cells (HUVEC); actives raise or lower the signal. An outline of the steps: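 ELISA read-out of P-selectin on human umbilical vein endothelium after 24 h of dosing. Values derive from bidirectional fitting relative to DMSO. Parallel SRB protein staining flagged overt cytotoxicity.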

The nature of experiment [14]: BSK_4H_SRB: Viability Assessment in the BioMAP Diversity Plus: 4H Assay (AID 2283027).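 Further: cells exposed to compound for 24 h before staining.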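 On AC50: curves fitted both ways versus DMSO so AC50 may be loss or gain.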 The following applies: primary human endothelial cells (HUVEC). An outline of the steps:
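Human umbilical vein endothelial cells were dosed with chemical and, after 24 h, fixed with 10% TCA, stained with 0.1% sulforhodamine B, and read at 560 nm to give total protein as a cytotoxicity measure. Bidirectional fitting relative to DMSO control.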

A short description of experiment [15]: BSK_BE3C_SRB: Viability Assessment in the BioMAP Diversity Plus: BE3C Assay (AID 2283028). The conditions noted are these: primary human bronchial epithelial cells. An outline of the steps:
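SRB total-protein staining (0.1%, after TCA fixation) of chemically dosed human bronchial epithelial primary cells at 24 h; DMSO serves as the negative control for bidirectional curve fitting.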

Read-out in experiment [16]: Thrombomodulin, THBD (gene 7056)
Nature of the experiment: BSK_3C_Thrombomodulin: BioMAP Diversity Plus: 3C Assay for Thrombomodulin Biomarker Activity (AID 2283029). The conditions noted are these: primary human endothelial cells (HUVEC); actives raise or lower the signal. An outline of the steps: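 Read-out is ELISA of thrombomodulin on human umbilical vein endothelium 24 h after chemical dosing. Gain or loss of signal is scored relative to DMSO. Overt cytotoxicity is checked in parallel cultures by sulforhodamine B staining.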

Read-out in experiment [17]: Urokinase-type plasminogen activator receptor (uPAR), PLAUR (gene 5329)
Nature of the experiment: BSK_4H_uPAR: BioMAP Diversity Plus: 4H Assay for Urokinase-type plasminogen activator receptor (uPAR) Biomarker Activity (AID 2283030). The conditions noted are these: primary human endothelial cells (HUVEC); actives raise or lower the signal. An outline of the steps: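 Endpoint derived via bidirectional curve fitting against DMSO baseline; readout was ELISA detection of uPAR on umbilical vein endothelial cells at 24 h post-treatment, with SRB-stained parallel cultures assessing cytotoxicity.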

For experiment [18], the target named is Retinoic acid receptor RXR-alpha (Homo sapiens) (UniProt P19793). Nature of the experiment: ATG_RXRa_TRANS: Attagene TRANS-FACTORIAL HepG2 Assay for human Retinoid X Receptor alpha (RXRa) (AID 2283012; active means hit-call score of the fitted dose curve at least 0.9, where 1 is the maximum). An outline of the steps: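 Transient transfection of human HepG2 with multiple GAL4-UAS reporter constructs; 24 h compound exposure; total RNA isolated, reverse-transcribed, PCR-amplified, 6-FAM labelled, HpaI-cut, resolved by capillary electrophoresis. Positive-direction fit versus DMSO.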

Experiment [19] has as its target human Retinoid X Receptor beta (RXRb), RXRB (gene 6257) (UniProt P28702). Nature of the experiment: ATG_RXRb_TRANS: Attagene TRANS-FACTORIAL HepG2 Assay for human Retinoid X Receptor beta (RXRb) (AID 2283013; active means hit-call score of the fitted dose curve at least 0.9, where 1 is the maximum). An outline of the steps:
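Transfect HepG2 with GAL4-UAS multi-reporter constructs (chimeric NR-Gal4, TRANS format); dose compound 24 h; isolate RNA, RT-PCR, FAM primer extension, HpaI digest; quantify by capillary electrophoresis; positive direction vs DMSO.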

Experiment [20] concerns the target human Thyroid Receptor alpha (THRa1), THRA (gene 7067) (UniProt P10827). Nature of the experiment: ATG_THRa1_TRANS: Attagene TRANS-FACTORIAL HepG2 Assay for human Thyroid Receptor alpha (THRa1) (AID 2283014; active means hit-call score of the fitted dose curve at least 0.9, where 1 is the maximum). An outline of the steps:
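Measured here is mRNA from a GAL4-UAS reporter in transfected HepG2 cells carrying a Gal4-fused receptor, 24 h post-dose. DMSO served as negative control and baseline.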

As a reminder, the AC50 is the midpoint of the concentration-response curve, whichever way the signal moves.

Inconclusive results are not listed. Calls of active or inactive are those of the source. How the source made its calls, unless noted: active means hit-call score of the fitted dose curve at least 0.9, where 1 is the maximum; inactive means score below 0.9.

human Retinoid X Receptor beta (RXRb), RXRB (gene 6257), sequence (P28702 whole entry, looked up, the tested form may be a part): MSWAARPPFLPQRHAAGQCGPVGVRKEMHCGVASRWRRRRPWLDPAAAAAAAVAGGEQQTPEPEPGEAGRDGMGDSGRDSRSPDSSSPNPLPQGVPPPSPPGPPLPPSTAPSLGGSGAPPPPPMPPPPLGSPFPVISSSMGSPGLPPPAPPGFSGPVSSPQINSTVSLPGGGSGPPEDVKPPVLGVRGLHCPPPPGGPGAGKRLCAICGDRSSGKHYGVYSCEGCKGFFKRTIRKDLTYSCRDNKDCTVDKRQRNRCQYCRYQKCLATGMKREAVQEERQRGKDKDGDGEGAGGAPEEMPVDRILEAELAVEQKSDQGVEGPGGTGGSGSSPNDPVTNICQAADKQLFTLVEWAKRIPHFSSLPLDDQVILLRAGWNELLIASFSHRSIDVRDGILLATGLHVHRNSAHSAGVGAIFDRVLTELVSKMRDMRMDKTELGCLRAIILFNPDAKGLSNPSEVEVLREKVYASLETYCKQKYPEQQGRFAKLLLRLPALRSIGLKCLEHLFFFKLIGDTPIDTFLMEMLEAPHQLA
Retinoic acid receptor RXR-alpha (Homo sapiens), sequence (P19793 whole entry, looked up, the tested form may be a part): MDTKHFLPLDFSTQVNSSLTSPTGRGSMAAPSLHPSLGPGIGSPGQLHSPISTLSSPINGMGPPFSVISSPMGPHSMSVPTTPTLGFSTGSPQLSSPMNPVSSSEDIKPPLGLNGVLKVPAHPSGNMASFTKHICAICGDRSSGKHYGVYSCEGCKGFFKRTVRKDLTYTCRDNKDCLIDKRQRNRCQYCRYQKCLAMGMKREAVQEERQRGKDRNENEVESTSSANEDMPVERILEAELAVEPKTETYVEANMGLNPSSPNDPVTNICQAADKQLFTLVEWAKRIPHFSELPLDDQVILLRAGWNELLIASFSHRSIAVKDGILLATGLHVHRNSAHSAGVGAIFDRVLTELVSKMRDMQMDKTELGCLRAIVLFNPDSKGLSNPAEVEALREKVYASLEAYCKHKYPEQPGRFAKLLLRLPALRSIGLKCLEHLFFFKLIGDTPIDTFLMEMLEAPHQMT
human Thyroid Receptor alpha (THRa1), THRA (gene 7067), sequence (P10827 whole entry, looked up, the tested form may be a part): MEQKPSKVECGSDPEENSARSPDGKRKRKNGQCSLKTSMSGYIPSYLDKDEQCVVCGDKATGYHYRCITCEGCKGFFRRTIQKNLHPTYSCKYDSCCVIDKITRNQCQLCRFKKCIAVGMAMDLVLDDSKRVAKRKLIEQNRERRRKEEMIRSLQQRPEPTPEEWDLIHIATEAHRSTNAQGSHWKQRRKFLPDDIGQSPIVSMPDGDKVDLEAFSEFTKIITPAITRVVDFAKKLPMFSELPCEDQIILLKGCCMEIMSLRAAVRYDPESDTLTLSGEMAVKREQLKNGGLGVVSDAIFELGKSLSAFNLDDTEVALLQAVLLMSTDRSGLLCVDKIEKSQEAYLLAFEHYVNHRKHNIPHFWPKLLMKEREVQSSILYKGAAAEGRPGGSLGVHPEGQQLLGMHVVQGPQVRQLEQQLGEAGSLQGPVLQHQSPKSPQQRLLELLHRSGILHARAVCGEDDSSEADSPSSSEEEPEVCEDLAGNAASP
human Vitamin D Receptor (VDR), VDR (gene 7421), sequence (P11473 whole entry, looked up): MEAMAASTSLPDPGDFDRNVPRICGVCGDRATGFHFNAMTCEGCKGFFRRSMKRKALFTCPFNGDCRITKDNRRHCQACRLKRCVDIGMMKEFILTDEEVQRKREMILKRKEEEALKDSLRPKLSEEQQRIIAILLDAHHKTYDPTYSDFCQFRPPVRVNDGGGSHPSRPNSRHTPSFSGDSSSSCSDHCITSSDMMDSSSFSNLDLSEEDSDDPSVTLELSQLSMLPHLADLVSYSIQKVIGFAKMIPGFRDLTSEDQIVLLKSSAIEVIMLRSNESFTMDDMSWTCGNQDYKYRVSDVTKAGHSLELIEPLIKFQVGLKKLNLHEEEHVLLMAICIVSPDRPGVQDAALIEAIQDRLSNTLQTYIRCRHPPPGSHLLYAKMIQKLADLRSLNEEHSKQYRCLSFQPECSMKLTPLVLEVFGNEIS
E-selectin (Homo sapiens), sequence (P16581 whole entry, looked up): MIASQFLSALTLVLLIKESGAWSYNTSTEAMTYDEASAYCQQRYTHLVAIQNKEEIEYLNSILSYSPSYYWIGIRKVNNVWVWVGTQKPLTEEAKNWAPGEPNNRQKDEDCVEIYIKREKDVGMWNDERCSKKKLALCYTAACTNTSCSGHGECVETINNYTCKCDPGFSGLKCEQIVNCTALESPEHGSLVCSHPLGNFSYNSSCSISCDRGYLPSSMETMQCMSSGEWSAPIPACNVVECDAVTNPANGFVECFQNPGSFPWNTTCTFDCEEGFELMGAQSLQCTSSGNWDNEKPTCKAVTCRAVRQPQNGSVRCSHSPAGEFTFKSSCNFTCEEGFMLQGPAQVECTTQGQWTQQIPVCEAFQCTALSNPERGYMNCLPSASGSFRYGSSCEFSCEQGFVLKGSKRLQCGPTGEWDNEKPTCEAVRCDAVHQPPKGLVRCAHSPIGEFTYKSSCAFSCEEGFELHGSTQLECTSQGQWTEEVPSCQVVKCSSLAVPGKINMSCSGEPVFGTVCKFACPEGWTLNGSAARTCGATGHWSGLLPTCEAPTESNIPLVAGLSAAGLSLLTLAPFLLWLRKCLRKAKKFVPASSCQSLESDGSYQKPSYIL
human RAR-related Orphan Receptor gamma (RORg), RORC (gene 6097), sequence (P51449 whole entry, looked up, the tested form may be a part): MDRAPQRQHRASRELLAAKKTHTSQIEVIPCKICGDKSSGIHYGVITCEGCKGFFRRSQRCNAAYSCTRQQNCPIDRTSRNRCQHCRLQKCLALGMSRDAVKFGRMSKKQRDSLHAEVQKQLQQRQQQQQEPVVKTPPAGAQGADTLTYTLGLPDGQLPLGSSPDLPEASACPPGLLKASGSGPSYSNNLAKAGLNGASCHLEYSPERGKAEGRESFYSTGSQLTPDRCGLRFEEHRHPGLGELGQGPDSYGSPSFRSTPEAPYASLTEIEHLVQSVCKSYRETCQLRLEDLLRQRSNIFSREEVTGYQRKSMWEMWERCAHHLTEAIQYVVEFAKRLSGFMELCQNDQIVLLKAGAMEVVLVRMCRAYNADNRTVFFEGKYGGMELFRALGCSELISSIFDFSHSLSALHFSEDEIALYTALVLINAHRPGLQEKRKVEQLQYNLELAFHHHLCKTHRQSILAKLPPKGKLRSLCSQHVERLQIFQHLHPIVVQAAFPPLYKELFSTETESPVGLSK

For `NC(=O)NN=Cc1ccc([N+](=O)[O-])o1`, the outcome in experiment [1], in [2], in [3], in experiment [4], in experiment [5] and in experiment [6] was inactive. The outcome in experiment [7], in experiment [8], in [9], in experiment [10], in [11] and in experiment [12] was inactive. The outcome in experiment [13], in experiment [14], in [15], in experiment [16] and in [17] was inactive.

`O=C1CN(N=Cc2ccc([N+](=O)[O-])o2)C(=O)N1`: the result in experiment [18], in [20], in experiment [3], in [4], in [5] and in [6] was inactive. In addition, the outcome in [7], in [8], in experiment [9], in experiment [10], in [11] and in [12] was inactive. Besides, the result in experiment [13], in experiment [14], in experiment [15], in [16] and in [17] was inactive. Also, in [19], the AC50 is 45.6 µM (active).

As to `CCCCCCCCCCCCCCO`, the result in experiment [18], in experiment [20], in [3], in [9], in experiment [11] and in experiment [15] was inactive. The outcome in experiment [16] was inactive. Besides, the AC50 in [19] was 45.4 µM (active); in experiment [5] it was 29.6 µM (active); in [6] it was 36.7 µM (active); in [7] it was 30.4 µM (active); in experiment [8], 30.7 µM (active); in experiment [10], 31.3 µM (active). Besides, the concentration at half-maximal activity (AC50) in experiment [12] is 37.5 µM (active); in [13], 33.1 µM (active); in [14], 34 µM (active); in [17], 32.6 µM (active).

In the case of `CCOc1ccc2[nH]cc(C(=O)NCc3ccccc3)c(=O)c2n1`, the call in [18], in experiment [19], in [20], in experiment [2], in experiment [3] and in [4] was inactive. Further, the result in [5], in [6], in [7], in [8], in [9] and in experiment [10] was inactive. The result in [11], in experiment [12], in experiment [13], in [14], in experiment [15] and in [16] was inactive. Further, the result in experiment [17] was inactive.
